Source: PubChem (National Center for Advancing Translational Sciences (NCATS))
DRD3 antagonist – qHTS of D3 Dopamine Receptor Antagonist: qHTS | actives 2.5% (n = 360,000) | D(3) dopamine receptor (Homo sapiens), P35462 | D3R cells, DiscoveRx beta-arrestin luminescence, antagonist mode; hits give low values | AID 652054, 2013 | max response, negative = inhibition, %; in the data active means max response below about -50%; inconclusive means no clear call, values can overlap the other calls; further: on the % scale 0 is the no-effect control and ±100 the full control effect
Target sequence (P35462 whole entry, looked up): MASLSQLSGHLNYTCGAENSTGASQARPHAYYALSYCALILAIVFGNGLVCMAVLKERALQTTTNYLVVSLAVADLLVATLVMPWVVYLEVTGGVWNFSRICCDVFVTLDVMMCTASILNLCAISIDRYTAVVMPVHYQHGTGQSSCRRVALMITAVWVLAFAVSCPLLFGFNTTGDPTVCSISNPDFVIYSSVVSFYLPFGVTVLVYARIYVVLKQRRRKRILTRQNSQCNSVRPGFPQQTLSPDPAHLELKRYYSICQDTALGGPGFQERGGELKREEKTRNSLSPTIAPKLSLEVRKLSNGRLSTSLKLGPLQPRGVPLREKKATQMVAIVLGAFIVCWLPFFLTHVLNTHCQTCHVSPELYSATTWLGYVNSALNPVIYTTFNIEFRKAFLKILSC
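Cells plated overnight at 1500 cells/well, then exposed to library compounds with dopamine controls for 90 minutes at 37 degrees C. DiscoveRx reagent added for 30–60 minutes at room temperature; luminescence read, quantitative HTS format.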
D1 PAM – Potentiators of Human D1 Dopamine Receptor: qHTS | D(1A) dopamine receptor (Homo sapiens), P21728 | actives 0.036% (n = 360,000) | potentiation, % at 10 µM | AID 504651, 2011 | HEK293 TREx D1 cells, calcium flux, dopamine EC20 potentiation; in the data active means potentiation above about 30%; further: 0% is about no effect
D1 antagonist – Antagonist of Human D 1 Dopamine Receptor: qHTS. HEK293 TREx D1 cells, calcium flux, dopamine EC80; hits give low values. activity change, negative = inhibition, % at 10 µM. AID 504652, 2011. D(1A) dopamine receptor (Homo sapiens), P21728. actives 3.2% (n = 360,000); in the data active means activity change below about -30%; further: on the % scale 0 is the no-effect control and ±100 the full control effect
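Allosteric or orthosteric antagonism assessed as attenuation of the calcium response to EC80 dopamine, added 180 s after compound, in induced HEK293 Trex D1 cells loaded with no-wash calcium dye.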
DRD3 agonist – qHTS of D3 Dopamine Receptor Agonist: qHTS; D(3) dopamine receptor (Homo sapiens), P35462; actives 0.58% (n = 410,000); max activation, %; D3R DiscoveRx beta-arrestin cells, luminescence, 90 min; in the data active means max activation above about 30%; further: 0% is about no effect
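Agonist-mode cell screen: cells plated at 1500/well and incubated overnight at 37 °C, then exposed to library compounds for 90 min at 37 °C. Detection reagent was added for 30–60 min at room temperature, and luminescence was read.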
D1 agonist – Allosteric Agonists of the Human D1 Dopamine Receptor: qHTS. activation, % at 2 µM. D(1A) dopamine receptor (Homo sapiens), P21728. actives 1% (n = 360,000). HEK293 T-REx D1 cells, calcium flux, agonist mode. AID 504660, 2011; in the data active means activation above about 30%; further: 0% is about no effect
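Inducible HEK293 T-REx D1 cells, force-coupled to calcium signalling, were plated at 4000 cells/well with tetracycline and held overnight at 30 C. After no-wash calcium dye loading, compound-evoked calcium rise over 180 s flagged agonists.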
An asterisk follows results filed as active; u = inconclusive; x = no result shown; ! = not confirmed by another sample. The list is not random: actives were taken first. Their share in the collection is about 6.1%.

SMILES | DRD3 antagonist | D1 PAM | D1 antagonist | DRD3 agonist | D1 agonist
CCC1CCCCN1CCCCOc1cccc(Cl)c1 (configuration not stated) | -96* | -23 | 15 | -21 | 4
CCOC(=O)c1c(CN(C)C)oc2cc(CN(C)C)c(O)c(CSc3ccccc3)c12 | -59* | -3 | 9 | -21 | 6
COC(=O)c1cc2oc3ccccc3c2n1CC(=O)Nc1ccc(C)cc1Cl | x | 6 | -9 | -15 | 1
O=c1[nH]c(SCc2ccccc2)nc2c1CCCC2 | x | -3 | -41* | 10 | 8
CC(Nc1ccc(S(=O)(=O)N2CCN(C)CC2)cc1[N+](=O)[O-])c1ccccc1 (configuration not stated) | 15 | -6 | -73* | 6 | 1
COCCN(C(=O)CCC(=O)Nc1nccs1)C(C(=O)NC(C)(C)C)c1ccc(F)cc1 (configuration not stated) | 9 | -3 | 10 | 7 | 4
COc1ccc(OC)c2sc(NC(=O)c3ccc(S(=O)(=O)N4CCCC4)cc3)nc12 | x | -3 | -9 | 0 | 2
CCCCCCCCCCCCCCC[C@H](O)[C@@H](N)CO | x | x | x | 7 | x
Cc1ccc(C(C)C)c(OCCCN2CCc3ccccc3C2)c1 | -85* | -5 | 35 | -20 | -1
COc1ccc(NC(=O)CSc2nnnn2-c2ccc(OC)cc2)cc1 | 14 | 4 | -80* | 4 | -3
Cc1ccc2cc3cc(C(=O)N4CCN(c5ccccc5)CC4)oc3nc2c1 | x | -1 | 10 | 5 | 0
Cc1cc(=O)oc2cc(OCC(=O)N3c4ccccc4CC3C)ccc12 (configuration not stated) | 7 | 1 | 2 | -2 | 0
COc1ccccc1N1C(=O)C2C(C(=O)c3ccccc3)=NN(c3ccccc3)C2C1=O (configuration not stated) | 20 | 0 | -18 | 14 | 35*
Cc1c2cnn(-c3ccccc3)c(=O)c2c(C)n1CCCC(=O)Nc1cccc(F)c1 | x | -1 | -5 | -12 | 0
O=C(NCc1cc(C(F)(F)F)cc(C(F)(F)F)c1)C1CC(c2cccc([N+](=O)[O-])c2)=NO1 (configuration not stated) | 0 | -9 | -54* | 9 | 9
CCc1cc2c(SCc3ccc(C(=O)OC)o3)ncnc2s1 | 2 | -2 | -32* | 7 | 2
COc1cccc(NC(=O)CNC(=O)Cn2c(C)cc3ccccc3c2=O)c1 | x | 1 | 10 | 8 | 1
CN(C)c1cccc(C(=O)Nc2ccc3nc4n(c(=O)c3c2)CCCCC4)c1 | -61* | x | -14 | -2 | 0
CC(C(=O)Nc1cccnc1)c1ccc([N+](=O)[O-])cc1 (configuration not stated) | -15 | 5 | 6 | -1 | 25
COc1cc(OC)cc(C(=O)NC(=S)Nc2cc3oc4ccccc4c3cc2OC)c1 | 22 | 2 | 6 | 8 | 1
Cc1cccc(OCC(=O)Nc2c(C(=O)N3CCN(c4ccccc4)CC3)oc3ccccc23)c1 | x | -2 | 7 | -4 | -1
O=C(Nc1cccc(N=Cc2cc(Br)cc(Br)c2O)c1)c1ccco1 | -61* | -4 | 6 | 11 | 5
CC(NC(=O)C1CCCN(S(=O)(=O)c2cccc3nonc23)C1)c1ccccc1 (configuration not stated) | -61* | 0 | -23 | -30 | 0
CCCCOC(=O)CSc1nc2c(cc1C#N)C(=O)CC(C)(C)C2 | -8 | 3 | -39* | 1 | 1
CS(=O)(=O)c1ccc2nc(NC(=O)Nc3cccc(Cl)c3)sc2c1 | 27 | -3 | -26 | 15 | 34*
SMILES | DRD3 antagonist | D1 PAM | D1 antagonist | DRD3 agonist | D1 agonist
COc1ccc(C(=O)NC2CC3CCCC(C2)N3Cc2ccccc2)cc1 (configuration not stated) | -108* | -12 | -49* | -21 | 2
CC1(C)CC(=NOC(=O)c2ccccc2)CC(C)(C)N1 | 11 | -1 | 15 | -5 | 3
COc1ccccc1CNc1nccn(-c2ccccc2)c1=O | x | -6 | 1 | -16 | 1
COc1ccc(CN(C(=O)c2cc(=O)c3ccccc3o2)C2CCS(=O)(=O)C2)cc1OC (configuration not stated) | 18 | 13 | -37*! | 1 | 4
COc1ccc(C(=O)N(C)CCCC2CCCC2)cc1OC1CCN(C(C)C)CC1 | -29 | -3 | -47* | -18 | 17
Clc1ccc(Nc2c(-c3ccccc3Cl)nc3ccc(Cl)cn23)cc1 | x | -2 | -41* | 2 | 0
O=C(C1=C[C@H](c2csc3ccccc23)C[C@H](OCc2ccc(CO)cc2)O1)N1CCOCC1 | 20 | -4 | 8 | 2 | -1
Cc1ccc(OCCSc2nc3ccccc3n2CCC(=O)O)c(C(C)C)c1 | -52* | x | x | -4 | x
Cn1c(N)c(C(=O)Nc2ccccc2)c(=O)[nH]c1=O | 1 | x | x | 36* | x
CC(=O)Nc1cccc(-c2nc3ccccc3[nH]2)c1 | 5 | -8 | -4 | 3 | 3
O=S(=O)(c1ccc(C2CCCCC2)cc1)N1CCN(c2cc(Cl)ccc2Cl)CC1 | x | -2 | 2 | 3 | -1
O=C(CN1CCN(Cc2ccccc2)CC1)Nc1cccc(Br)c1 | -25 | -7 | -10 | -13 | 7
Nc1nnnn1/N=C/C(Br)=C/c1ccccc1 | -100* | -4 | -6 | -14 | 2
COC(=O)c1ccc(CN2CCc3ccc(NC(=O)c4ccncc4)cc3C2)cc1 | u | -12 | -16 | -6 | 16
CCOC(=O)c1c(C)[nH]c(C(=O)N(C)CC(=O)Nc2ccc(OC)cc2)c1C | -22 | 4 | -68* | -11 | 1
COc1ccc(NCc2cc3cc4c(cc3n(CC(=O)Nc3ccccc3)c2=O)OCO4)cc1 | x | 4 | -1 | -24 | 134*
O=C(NCCCN1CCN(c2ccc(F)cc2)CC1)c1cnn(-c2ccc(F)cc2)c1-n1cccc1 | x | -2 | 1 | 13 | 10
Cc1nc(SCC(=O)Nc2ccccc2C)cc(-c2ccccc2)n1 | x | 1 | -6 | 18 | -3
O=C(CSc1nccn1Cc1ccccc1)NCc1ccco1 | x | -4 | 11 | -3 | 1
CCCCNC(=O)NC(C(=O)OC)C12CC3CC(CC(C3)C1)C2 (configuration not stated) | -57* | 0 | -6 | -6 | 1
O=C(Nc1cccc(S(=O)(=O)N2CCCCC2)c1)c1ccccc1NS(=O)(=O)c1ccc(F)cc1 | 0 | -8 | -52* | -2 | 41*
CCOC(=O)c1c(NC(=O)c2ccc(S(=O)(=O)N3CCC(C)CC3)cc2)sc2c1CCN(C)C2 | x | -1 | -10 | -24 | -1
Clc1cccc(OCCN2CCCC2)c1 | -73* | 4 | -14 | -11 | 2
O=C(CCn1c(=O)c2cccn2c2ccc(F)cc21)NCCc1ccccc1Cl | x | -2 | 9 | 5 | 0
CCc1ccc(CN2C(=O)c3ccccc3C2C(=O)NCCc2ccc(OC)c(OC)c2)cc1 (configuration not stated) | x | 1 | 4 | 2 | -2
